Experimental findings from paper PMC7862700, “An all-to-all approach to the identification of sequence-specific readers for epigenetic DNA modifications on cytosine” are described below.

Assay in all cases: DAPPL (digital affinity profiling via proximity ligation, sequencing); 10 mM Tris-HCl pH 7.5, 50 mM NaCl, 1 mM DTT, 4% glycerol, room temperature, 30 min; GST-TFs on glutathione beads, 16-mer random dsDNA library, 0.1% formaldehyde crosslink after washing; high values mean tight binding
Common to all, as to conditions: protein: recombinant; tags: N-terminal GST; dsDNA, one strand shown

One assay deals with T1, ELK1 (Homo sapiens, UniProt P19419 1-428).
T1 sequence: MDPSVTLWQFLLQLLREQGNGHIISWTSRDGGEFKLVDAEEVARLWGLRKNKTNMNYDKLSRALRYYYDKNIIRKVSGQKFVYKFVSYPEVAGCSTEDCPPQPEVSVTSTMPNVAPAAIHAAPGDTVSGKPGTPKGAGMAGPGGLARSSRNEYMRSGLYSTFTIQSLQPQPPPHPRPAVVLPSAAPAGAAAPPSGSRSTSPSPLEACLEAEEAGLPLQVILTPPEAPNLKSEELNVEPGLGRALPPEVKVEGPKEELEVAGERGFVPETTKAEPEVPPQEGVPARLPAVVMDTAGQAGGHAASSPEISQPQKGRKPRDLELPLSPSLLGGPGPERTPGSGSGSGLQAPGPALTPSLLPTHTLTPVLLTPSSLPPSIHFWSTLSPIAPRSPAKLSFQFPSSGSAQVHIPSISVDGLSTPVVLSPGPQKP
A digest of the protocol: (§1)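 GST fusions of human transcription factors were expressed in yeast and captured with glutathione beads. Once given DNA barcodes and pooled alongside a tag-only sample, they were incubated for 30 min at room temperature with 200 nmole of a random double-stranded 16-mer DNA library in Tris/NaCl/DTT/glycerol buffer, then washed, crosslinked (0.1% formaldehyde), proximity-ligated, PCR-amplified and sequenced on an Illumina NextSeq500. The binding signal of each hexamer is its read frequency for a factor divided by its frequency for the tag-only sample.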

The next assay has as its target T2, ERG (Homo sapiens, UniProt P11308 1-479).
T2 sequence: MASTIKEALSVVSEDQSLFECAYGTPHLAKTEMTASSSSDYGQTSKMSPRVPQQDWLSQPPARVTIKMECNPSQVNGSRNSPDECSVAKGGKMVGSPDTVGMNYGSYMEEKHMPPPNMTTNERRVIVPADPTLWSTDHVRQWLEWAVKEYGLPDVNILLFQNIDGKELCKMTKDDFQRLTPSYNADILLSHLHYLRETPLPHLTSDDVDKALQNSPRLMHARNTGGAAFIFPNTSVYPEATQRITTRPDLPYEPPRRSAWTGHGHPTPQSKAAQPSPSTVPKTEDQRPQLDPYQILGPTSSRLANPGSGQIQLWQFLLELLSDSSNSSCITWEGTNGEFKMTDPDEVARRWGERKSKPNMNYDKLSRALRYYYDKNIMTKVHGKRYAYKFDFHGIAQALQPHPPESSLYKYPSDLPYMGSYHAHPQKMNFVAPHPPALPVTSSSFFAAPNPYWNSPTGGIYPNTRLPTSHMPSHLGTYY
A digest of the protocol:
as §1

Another assay has as its target ELF1 (Homo sapiens, UniProt P32519 1-619). Summed up: as §1
The next assay has as its target T3, EHF (Homo sapiens, UniProt Q9NZC4 1-300).
T3 sequence: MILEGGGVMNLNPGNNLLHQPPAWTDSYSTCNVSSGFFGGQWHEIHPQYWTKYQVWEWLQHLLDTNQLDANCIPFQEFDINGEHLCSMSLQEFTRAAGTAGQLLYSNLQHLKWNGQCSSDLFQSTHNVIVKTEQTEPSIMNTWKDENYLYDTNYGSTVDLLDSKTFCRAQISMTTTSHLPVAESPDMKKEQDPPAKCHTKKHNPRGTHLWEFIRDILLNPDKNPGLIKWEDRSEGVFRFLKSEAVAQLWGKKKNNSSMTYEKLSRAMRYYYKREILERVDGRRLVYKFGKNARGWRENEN
Summed up:
as §1

The next assay addresses SPIB (Homo sapiens, UniProt Q01892 1-262). A digest of the protocol: as §1
The target of another assay is T4, FEV (Homo sapiens, UniProt Q99581 1-238).
T4 sequence: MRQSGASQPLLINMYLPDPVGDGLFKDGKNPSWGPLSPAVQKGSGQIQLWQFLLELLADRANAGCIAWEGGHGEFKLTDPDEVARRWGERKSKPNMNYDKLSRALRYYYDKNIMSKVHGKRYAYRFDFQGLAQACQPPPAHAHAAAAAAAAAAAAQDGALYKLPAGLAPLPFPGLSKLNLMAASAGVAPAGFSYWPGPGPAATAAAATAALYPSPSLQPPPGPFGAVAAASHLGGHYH
A digest of the protocol: as §1

The next assay deals with ETV5 (Homo sapiens, UniProt P41161 1-510). Summed up:
as §1

The target of another assay is ELF4 (Homo sapiens, UniProt Q99607 1-663). Summed up:
as §1

The target in another assay is T5, ELK4 (Homo sapiens, UniProt P28324-2 1-405).
T5 sequence: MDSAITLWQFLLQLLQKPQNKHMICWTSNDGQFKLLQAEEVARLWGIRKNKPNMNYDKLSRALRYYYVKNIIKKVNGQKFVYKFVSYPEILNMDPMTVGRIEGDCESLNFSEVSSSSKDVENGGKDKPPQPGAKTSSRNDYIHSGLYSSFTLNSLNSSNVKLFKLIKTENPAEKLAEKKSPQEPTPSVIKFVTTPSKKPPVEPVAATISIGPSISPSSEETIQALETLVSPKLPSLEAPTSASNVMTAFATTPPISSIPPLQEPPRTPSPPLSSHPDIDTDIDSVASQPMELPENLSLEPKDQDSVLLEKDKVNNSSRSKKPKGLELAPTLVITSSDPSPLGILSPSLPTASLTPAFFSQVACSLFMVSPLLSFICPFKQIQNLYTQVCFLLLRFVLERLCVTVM
Summed up: as §1

For the next assay, the target named is T6, ETV2 (Homo sapiens, UniProt O00321 1-342).
T6 sequence: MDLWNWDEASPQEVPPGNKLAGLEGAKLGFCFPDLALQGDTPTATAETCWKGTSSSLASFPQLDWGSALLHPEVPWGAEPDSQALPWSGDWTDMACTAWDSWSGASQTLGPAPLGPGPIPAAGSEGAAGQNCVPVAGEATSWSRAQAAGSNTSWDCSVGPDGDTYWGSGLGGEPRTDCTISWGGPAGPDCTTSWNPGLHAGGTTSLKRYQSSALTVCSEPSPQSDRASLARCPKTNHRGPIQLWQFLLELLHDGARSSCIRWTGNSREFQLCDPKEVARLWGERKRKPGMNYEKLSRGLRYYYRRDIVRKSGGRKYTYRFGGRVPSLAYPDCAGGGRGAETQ
A digest of the protocol:
as §1

A further assay has as its target T7, ELF3 (Homo sapiens, UniProt P78545 1-371).
T7 sequence: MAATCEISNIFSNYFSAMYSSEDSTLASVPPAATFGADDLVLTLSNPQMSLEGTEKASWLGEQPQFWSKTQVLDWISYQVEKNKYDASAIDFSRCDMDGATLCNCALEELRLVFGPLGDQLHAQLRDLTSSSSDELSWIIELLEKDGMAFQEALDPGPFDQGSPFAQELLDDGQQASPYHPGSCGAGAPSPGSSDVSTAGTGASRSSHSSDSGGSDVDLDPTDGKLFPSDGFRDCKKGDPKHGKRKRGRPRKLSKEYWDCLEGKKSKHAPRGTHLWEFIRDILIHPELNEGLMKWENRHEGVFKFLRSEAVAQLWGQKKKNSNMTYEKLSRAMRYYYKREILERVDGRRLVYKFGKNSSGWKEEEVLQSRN
A digest of the protocol: as §1

A further assay has as its target ETV1 (Homo sapiens, UniProt P50549 1-477). A digest of the protocol:
as §1

For the next assay, the target named is T8, ERF (Homo sapiens, UniProt P50548 1-548).
T8 sequence: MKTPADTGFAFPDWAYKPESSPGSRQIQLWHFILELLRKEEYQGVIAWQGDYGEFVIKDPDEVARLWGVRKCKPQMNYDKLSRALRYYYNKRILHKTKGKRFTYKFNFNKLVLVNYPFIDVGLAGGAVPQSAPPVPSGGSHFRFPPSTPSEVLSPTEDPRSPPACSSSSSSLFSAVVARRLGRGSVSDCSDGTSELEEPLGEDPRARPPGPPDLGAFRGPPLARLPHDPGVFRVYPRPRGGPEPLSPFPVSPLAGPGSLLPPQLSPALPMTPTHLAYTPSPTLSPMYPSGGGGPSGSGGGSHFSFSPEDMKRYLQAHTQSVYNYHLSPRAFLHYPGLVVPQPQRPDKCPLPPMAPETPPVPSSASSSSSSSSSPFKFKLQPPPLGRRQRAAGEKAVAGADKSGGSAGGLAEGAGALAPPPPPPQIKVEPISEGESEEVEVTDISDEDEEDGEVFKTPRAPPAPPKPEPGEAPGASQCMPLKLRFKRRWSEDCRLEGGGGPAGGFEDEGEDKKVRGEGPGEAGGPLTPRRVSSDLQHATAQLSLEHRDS
A digest of the protocol:
as §1

The next assay deals with T9, ETV3L (Homo sapiens, UniProt Q6ZN32 1-361).
T9 sequence: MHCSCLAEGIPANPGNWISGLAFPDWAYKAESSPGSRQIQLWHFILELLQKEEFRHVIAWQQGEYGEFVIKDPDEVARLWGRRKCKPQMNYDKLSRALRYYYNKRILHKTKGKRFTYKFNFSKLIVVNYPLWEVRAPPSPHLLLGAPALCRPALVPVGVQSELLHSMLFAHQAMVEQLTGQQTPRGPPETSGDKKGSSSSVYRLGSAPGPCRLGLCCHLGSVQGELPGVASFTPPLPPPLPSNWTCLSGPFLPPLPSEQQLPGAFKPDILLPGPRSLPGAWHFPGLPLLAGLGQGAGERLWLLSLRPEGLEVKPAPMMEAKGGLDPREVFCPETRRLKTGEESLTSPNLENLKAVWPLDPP
Summed up: as §1

Another assay addresses T10, ETS2 (Homo sapiens, UniProt P15036 1-469).
T10 sequence: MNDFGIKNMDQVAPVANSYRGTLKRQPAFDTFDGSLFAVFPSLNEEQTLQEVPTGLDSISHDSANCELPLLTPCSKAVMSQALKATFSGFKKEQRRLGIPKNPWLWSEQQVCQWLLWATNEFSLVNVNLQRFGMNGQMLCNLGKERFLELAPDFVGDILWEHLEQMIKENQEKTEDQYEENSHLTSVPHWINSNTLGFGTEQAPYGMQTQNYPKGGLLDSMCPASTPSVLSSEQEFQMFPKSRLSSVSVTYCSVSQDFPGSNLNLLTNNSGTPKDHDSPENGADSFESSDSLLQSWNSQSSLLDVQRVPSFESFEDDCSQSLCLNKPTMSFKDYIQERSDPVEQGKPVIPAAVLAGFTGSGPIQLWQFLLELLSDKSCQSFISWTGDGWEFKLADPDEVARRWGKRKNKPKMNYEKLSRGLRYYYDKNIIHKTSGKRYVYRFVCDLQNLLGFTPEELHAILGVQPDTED
A digest of the protocol:
as §1

In another assay the target is T11, ETV3 (Homo sapiens, UniProt P41162-2 1-143).
T11 sequence: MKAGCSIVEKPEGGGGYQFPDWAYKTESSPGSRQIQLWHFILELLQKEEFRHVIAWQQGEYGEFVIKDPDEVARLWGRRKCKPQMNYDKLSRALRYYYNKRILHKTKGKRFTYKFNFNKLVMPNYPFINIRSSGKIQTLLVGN
A digest of the protocol: as §1

The target of another assay is ETV6 (Homo sapiens, UniProt P41212 1-452). Summed up: as §1
A further assay addresses T12, GABPA (Homo sapiens, UniProt Q06546 1-454).
T12 sequence: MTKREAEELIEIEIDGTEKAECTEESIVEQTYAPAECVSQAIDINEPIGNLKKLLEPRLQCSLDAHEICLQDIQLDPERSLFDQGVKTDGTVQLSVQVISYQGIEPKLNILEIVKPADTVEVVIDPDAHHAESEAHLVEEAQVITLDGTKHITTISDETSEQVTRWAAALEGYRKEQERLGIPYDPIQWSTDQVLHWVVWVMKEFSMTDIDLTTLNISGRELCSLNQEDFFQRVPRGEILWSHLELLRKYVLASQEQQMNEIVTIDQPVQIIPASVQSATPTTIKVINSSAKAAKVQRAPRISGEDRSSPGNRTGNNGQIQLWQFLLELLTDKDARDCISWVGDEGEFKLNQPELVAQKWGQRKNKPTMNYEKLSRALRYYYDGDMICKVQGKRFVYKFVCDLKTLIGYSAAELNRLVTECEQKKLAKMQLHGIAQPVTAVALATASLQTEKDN
Summed up: as §1

ETV1, sequence (P50549 whole entry): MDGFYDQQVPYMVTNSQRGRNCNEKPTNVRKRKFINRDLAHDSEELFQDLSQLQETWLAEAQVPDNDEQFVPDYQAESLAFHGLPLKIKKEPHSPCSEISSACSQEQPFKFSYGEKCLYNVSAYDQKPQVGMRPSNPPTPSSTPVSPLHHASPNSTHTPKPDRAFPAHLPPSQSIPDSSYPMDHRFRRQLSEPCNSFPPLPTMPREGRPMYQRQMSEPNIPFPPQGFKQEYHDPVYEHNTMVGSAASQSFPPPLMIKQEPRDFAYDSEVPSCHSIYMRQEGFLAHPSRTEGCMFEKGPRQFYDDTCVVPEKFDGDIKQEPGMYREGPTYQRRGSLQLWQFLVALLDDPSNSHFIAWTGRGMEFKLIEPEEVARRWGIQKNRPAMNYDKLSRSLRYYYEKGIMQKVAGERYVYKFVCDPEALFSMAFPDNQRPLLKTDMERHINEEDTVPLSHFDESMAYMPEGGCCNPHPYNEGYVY
ETV5, sequence (P41161 whole entry): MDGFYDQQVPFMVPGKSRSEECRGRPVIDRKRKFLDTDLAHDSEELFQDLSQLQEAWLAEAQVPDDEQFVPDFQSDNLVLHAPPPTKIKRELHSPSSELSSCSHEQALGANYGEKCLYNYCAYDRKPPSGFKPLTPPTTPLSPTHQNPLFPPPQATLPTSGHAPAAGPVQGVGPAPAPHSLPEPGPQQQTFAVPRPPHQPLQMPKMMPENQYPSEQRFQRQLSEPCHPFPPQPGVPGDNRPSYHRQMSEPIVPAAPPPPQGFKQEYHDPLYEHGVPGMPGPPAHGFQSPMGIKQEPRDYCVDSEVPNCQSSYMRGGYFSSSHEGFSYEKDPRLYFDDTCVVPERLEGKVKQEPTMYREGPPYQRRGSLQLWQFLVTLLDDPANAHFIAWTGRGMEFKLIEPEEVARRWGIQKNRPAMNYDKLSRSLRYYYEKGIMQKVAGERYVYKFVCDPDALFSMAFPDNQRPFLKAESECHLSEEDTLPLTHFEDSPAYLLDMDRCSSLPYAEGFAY
ELF4, sequence (Q99607 whole entry): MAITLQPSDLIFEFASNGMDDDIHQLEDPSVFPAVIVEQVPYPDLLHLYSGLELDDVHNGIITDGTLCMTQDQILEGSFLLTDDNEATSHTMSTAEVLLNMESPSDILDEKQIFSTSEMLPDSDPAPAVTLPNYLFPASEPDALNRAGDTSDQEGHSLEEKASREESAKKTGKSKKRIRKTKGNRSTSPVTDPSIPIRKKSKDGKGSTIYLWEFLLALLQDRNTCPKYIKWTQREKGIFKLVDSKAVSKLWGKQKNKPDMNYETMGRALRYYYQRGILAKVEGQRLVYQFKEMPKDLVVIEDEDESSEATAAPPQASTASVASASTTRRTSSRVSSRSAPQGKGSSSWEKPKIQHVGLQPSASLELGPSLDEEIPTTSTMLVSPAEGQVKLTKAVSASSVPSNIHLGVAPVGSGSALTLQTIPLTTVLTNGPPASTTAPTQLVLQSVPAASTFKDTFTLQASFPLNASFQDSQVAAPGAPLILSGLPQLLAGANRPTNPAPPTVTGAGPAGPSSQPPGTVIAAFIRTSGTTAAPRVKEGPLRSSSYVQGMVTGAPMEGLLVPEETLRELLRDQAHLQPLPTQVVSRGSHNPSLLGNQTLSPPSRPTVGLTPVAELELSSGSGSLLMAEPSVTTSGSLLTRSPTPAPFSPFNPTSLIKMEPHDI
SPIB, sequence (Q01892 whole entry): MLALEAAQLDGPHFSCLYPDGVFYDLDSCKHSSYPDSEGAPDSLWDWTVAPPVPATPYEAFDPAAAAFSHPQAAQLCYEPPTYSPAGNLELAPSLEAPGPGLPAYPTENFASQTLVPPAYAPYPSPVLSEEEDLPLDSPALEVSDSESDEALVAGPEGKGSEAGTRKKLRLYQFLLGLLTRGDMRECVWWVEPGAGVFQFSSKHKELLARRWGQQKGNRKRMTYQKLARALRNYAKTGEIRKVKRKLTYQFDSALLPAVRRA
ELF1, sequence (P32519 whole entry): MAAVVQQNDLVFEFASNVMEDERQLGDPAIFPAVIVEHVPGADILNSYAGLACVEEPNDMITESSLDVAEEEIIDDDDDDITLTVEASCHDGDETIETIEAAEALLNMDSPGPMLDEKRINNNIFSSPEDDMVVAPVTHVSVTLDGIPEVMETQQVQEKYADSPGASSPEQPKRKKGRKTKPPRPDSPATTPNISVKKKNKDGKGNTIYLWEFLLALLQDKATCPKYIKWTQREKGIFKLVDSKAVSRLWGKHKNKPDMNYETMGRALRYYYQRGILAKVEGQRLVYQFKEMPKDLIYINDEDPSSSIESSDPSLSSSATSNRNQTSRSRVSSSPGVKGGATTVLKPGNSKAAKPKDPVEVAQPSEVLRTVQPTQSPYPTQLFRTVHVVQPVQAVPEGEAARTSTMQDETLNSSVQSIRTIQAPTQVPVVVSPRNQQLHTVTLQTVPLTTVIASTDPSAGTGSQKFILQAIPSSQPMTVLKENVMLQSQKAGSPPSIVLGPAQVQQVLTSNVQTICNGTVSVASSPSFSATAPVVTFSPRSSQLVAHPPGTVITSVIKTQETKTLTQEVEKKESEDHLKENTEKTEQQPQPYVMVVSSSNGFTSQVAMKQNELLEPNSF
ETV6, sequence (P41212 whole entry): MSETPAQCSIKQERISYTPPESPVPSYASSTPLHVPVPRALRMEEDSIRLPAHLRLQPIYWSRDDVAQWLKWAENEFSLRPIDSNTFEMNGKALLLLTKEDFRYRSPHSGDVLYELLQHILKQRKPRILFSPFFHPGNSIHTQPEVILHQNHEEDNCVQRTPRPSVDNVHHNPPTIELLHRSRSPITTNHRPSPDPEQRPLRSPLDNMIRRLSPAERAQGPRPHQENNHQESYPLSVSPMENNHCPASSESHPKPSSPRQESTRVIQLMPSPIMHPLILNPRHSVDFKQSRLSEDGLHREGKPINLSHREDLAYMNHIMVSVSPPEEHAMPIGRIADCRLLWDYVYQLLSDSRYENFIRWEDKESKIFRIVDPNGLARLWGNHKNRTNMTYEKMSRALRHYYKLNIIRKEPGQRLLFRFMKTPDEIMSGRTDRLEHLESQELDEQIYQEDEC

In the case of CAAGTT, the binding signal is 1.06 fold enrichment (6-mer frequency, TF over GST control) in the assay with ELK1; 1.08 fold enrichment (6-mer frequency, TF over GST control) in the assay with ERG; 1.06 fold enrichment (6-mer frequency, TF over GST control) in the assay with ELF1; 1.02 fold enrichment (6-mer frequency, TF over GST control) in the assay with EHF; 1.1 fold enrichment (6-mer frequency, TF over GST control) with SPIB; 1.02 fold enrichment (6-mer frequency, TF over GST control) in the assay with FEV. Also, the binding signal is 1.08 fold enrichment (6-mer frequency, TF over GST control) with ETV5; 1.09 fold enrichment (6-mer frequency, TF over GST control) with ELF4; 1.08 fold enrichment (6-mer frequency, TF over GST control) with ELK4; 1.03 fold enrichment (6-mer frequency, TF over GST control) with ETV2; 1.06 fold enrichment (6-mer frequency, TF over GST control) in the assay with ELF3; 1.05 fold enrichment (6-mer frequency, TF over GST control) in the assay with ETV1. Besides, the binding signal was 1.2 fold enrichment (6-mer frequency, TF over GST control) with ERF; 1.1 fold enrichment (6-mer frequency, TF over GST control) with ETV3L; 1.13 fold enrichment (6-mer frequency, TF over GST control) with ETS2; 1.16 fold enrichment (6-mer frequency, TF over GST control) with ETV3; 1.09 fold enrichment (6-mer frequency, TF over GST control) with ETV6.

As to CACGCA, the binding signal with ELK1 is 1.01 fold enrichment (6-mer frequency, TF over GST control); with GABPA, 1.02 fold enrichment (6-mer frequency, TF over GST control); in the assay with ELF1, 1.05 fold enrichment (6-mer frequency, TF over GST control); with EHF, 1.01 fold enrichment (6-mer frequency, TF over GST control); with SPIB, 1.01 fold enrichment (6-mer frequency, TF over GST control); with FEV, 1.02 fold enrichment (6-mer frequency, TF over GST control). Besides, the binding signal is 1.05 fold enrichment (6-mer frequency, TF over GST control) in the assay with ETV5; 1.03 fold enrichment (6-mer frequency, TF over GST control) with ELF4; 1.11 fold enrichment (6-mer frequency, TF over GST control) in the assay with ELK4; 1.18 fold enrichment (6-mer frequency, TF over GST control) with ETV2; 1.04 fold enrichment (6-mer frequency, TF over GST control) in the assay with ELF3; 1.09 fold enrichment (6-mer frequency, TF over GST control) with ETV1. The binding signal with ETS2 is 1.03 fold enrichment (6-mer frequency, TF over GST control); with ETV3, 1.07 fold enrichment (6-mer frequency, TF over GST control).
